Source: the OligoGym collection

The sequences below were run against RBMY1E (assay: pooled miR-30 sensor sort-seq; sequence = guide strand). Settings: shRNA.
Note: reference of the scale not given here.

Sequence	sensor-assay potency score (higher = more potent)
TTCCACCATAGGACATCCGAGG	-1.61
TTGAGCTACCACATGCTTCACG	-0.607
AACTTGAGCTACCACATGCTTC	-1.03

These sequences were tested against RBP1 in the same assay as above. Settings: shRNA.

Sequence	sensor-assay potency score (higher = more potent)
ATTCTCGTTGACCAACATCTTC	-0.954
TTCCTAAAAGTGCTCAGCGTGC	-1.04
TACTCCTCGAAATTCTCGTTGA	-0.0394
TTGCTTGCAGACCACACCTTCC	-0.849
AAGTCCATGATGTAGTTCCTAA	-0.968
TTCTGCACACACTGGAGCTTGT	-0.8
TTCTCGTTGACCAACATCTTCC	-0.467
TCGTTGACCAACATCTTCCAGT	-0.239
ACTGTTGTCATGCACTTGCGGT	-1.01
TTGACCAACATCTTCCAGTACC	-0.856
TTCCACTCTCATCTCTAGGTGC	-0.438
TTGTCATGCACTTGCGGTCATC	-1.49

These sequences were tested against RCSD1 in the same assay as above. Settings: shRNA.

Sequence	sensor-assay potency score (higher = more potent)
TTAAAAAGGAACTTTACCCAAG	-0.456
TTGAAAAGTTGTCTCTAGGGTT	-0.0262
TTGTTGTTGAACCAAGTCCATC	-1.65
TTTGAGAACCGTAAACACTTTA	-0.421
TTGAGAACCGTAAACACTTTAG	-0.662
TTCCTTAGCACCGTTCTGCTGA	0.0396
TTTGATACAATTTAGGGTCTTC	0.305
TACAACTGTTGCTGCTACCTGC	0.0449
TAACTGATATTTGAGAACCGTA	-1.05
TATCTCTTCTAGTCCAGTGTTT	-0.522
TAGAACATTAAAAAGGAACTTT	0.0564
TAGCCTTTTCCATCTCTGCTTC	-0.0691

What follows are sequences tested against RDH5 in the same assay as above. Settings: shRNA.

Sequence	sensor-assay potency score (higher = more potent)
ATCAGTGATATCCAACAGGGTG	-0.912
TCGGAAGCCTCTCTGGTCCAGC	-1.15
TTTCAGGTACTTGGTGAGGAAG	-1.78
TTAACGTGCATCTCCACCCACT	-0.757
ATGAGCTACATCCCGCCTCAGG	-1.65
TGCATTTTCAGGTACTTGGTGA	0.187
TCAGTGATATCCAACAGGGTGG	-0.32
TTTCTCCAGACTCTCCAGGTTG	-1.05
TTCCTTAACGTGCATCTCCACC	-0.947
TAGGTCCGGGTCACAGATCAGG	-1.62
AAAATGAGCTACATCCCGCCTC	-0.19
TGTGTTCACATTCAGCACCCGC	-1.07
